Results on 84 compounds are retold here after ChEMBL document CHEMBL5308541, “MAIP: An Open-Source Tool to Enrich High-Throughput Screening Output and Identify Novel, Druglike Molecules with Antimalarial Activity” (ACS Med Chem Lett, 2023).

The structures appear in SMILES notation. Hit rate of the full screen: of about 150,000 compounds, about 540 (0.36%) showed an effect of 50% or more. The list comes from a sample in which strong results are over-represented; it also holds similar structures and randomly drawn compounds.

Usually % Inhibition stands for the relative decrease from the control value, in per cent.

This experiment has as its system Plasmodium falciparum. The experiment can be described thus: Primary screen in NF54 nanoGlo assay, in single point, at 2uM, 72h; a lower Z score goes with more inhibition. The format is functional, Erythrocyte. Particulars: timepoint 72 hour.
Take `CN1CCC(N2CCC(CN(CCCn3cccn3)Cc3ccncc3)CC2)CC1`: the “% Inhibition” value was -6% and the Z score was 0.97.
Take `Cn1ncc(C(F)(F)F)c1CN[C@H]1CCCc2c1[nH]c1ccc(Cl)cc21`: the “% Inhibition” value is recorded as -15% and the Z score was 2.6.
As for `Clc1ccc2[nH]c3c(c2c1)CCCC3NC1CCN(C2CCOC2)CC1` (stereo not drawn), the “% Inhibition” value turned out to be 83% and the Z score is given as -16.55.
For `Cc1ccc2[nH]c3c(c2c1)CCCC3NC1CC2CCC1O2` (stereo not drawn), the “% Inhibition” value was -7% and the Z score was determined as 1.25.
With `CN1CCC[C@@H](CNc2ccnc3ccncc23)[C@@H]1c1ccnn1C`, the “% Inhibition” value turned out to be 10% and the Z score is -1.79.
`COCCCN1CCC(Nc2ncnc3cc(C)c(C)cc23)CC1`: the “% Inhibition” value was determined as 96% and the Z score is reported as -16.62.
`COCCN1CCC(Nc2ncnc3c(C)cccc23)CC1`: the “% Inhibition” value is listed as 4% and the Z score is -0.91.
On to `COCCN1CCC(Nc2nccnc2NC2CCN(CCOC)CC2)CC1`, for which the “% Inhibition” value is 1% and the Z score was -0.15.
Consider `COc1ccc(Nc2ncc(CN(C)CCn3ccnc3)s2)cc1`, for which the “% Inhibition” value is 1% and the Z score is listed as -0.26.
Consider `COCCN1CC[C@H](CNC2CCN(c3ncc4ccc(F)cc4n3)CC2)C1`, for which the “% Inhibition” value came out at 58% and the Z score is -10.01.
Consider `CCc1cc(Nc2ccc(N3CCOCC3)nc2)nc(-c2ccncc2)n1`, for which the “% Inhibition” value stood at 56% and the Z score is -9.65.
Regarding `CCc1cc(NC2CCN(CC(F)F)CC2)nc(-c2ccncc2)n1`, the “% Inhibition” value stood at 4% and the Z score is recorded as -0.75.
For `NCCc1cccc(CN2CCC[C@H](CN3CCCCC3)C2)c1`, the “% Inhibition” value stood at 3% and the Z score is on record as -0.52.
The matching figures for `CN1CCC(N2CCN(Cc3c(Cl)ccc(O)c3Cl)CC2)CC1`: -11% and 1.6.
Regarding `O=C(NCc1ccc(N2CCNCC2)c(F)c1)c1ccc(-c2noc(C(F)(F)F)n2)cc1`, the “% Inhibition” value is 67% and the Z score is -11.53.
With `O[C@H]1CCN(Cc2cccc(NCc3cn4ccnc4s3)c2)C1`, the “% Inhibition” value turned out to be 52% and the Z score was -7.83.
For the compound `OC1CCN(Cc2cccc(NCc3cccc(OCCn4ccnc4)c3)c2)CC1`, the “% Inhibition” value was -3% and the Z score is reported as 0.55.
The like results for `CCNc1cc(C)nc(NCCNC(=O)c2cc(-n3cccn3)nc(C)n2)n1` were, in that order, -1% and 0.15.
As to `CCNc1nc(C)cc(Nc2ccc(NC(=O)Nc3ccc(F)cc3F)cc2)n1`, the “% Inhibition” value is given as 96% and the Z score is -20.77.
On to `CCNc1cc(C)nc(NCCNC(=O)Nc2cc(F)cc(F)c2)n1`, for which the “% Inhibition” value came out at 79% and the Z score is recorded as -17.07.
For `NS(=O)(=O)Cc1cccc(NC(=O)c2cc(F)cc3c(=O)c4cccc(F)c4[nH]c23)c1`, the “% Inhibition” value is given as -8% and the Z score is given as 1.68.
Regarding `CN(C)Cc1ccccc1NC(=O)c1cccc2c(=O)c3ccccc3[nH]c12`, the “% Inhibition” value is on record as -2% and the Z score is reported as 0.38.
Turning to `COc1cc2nc(NCC3(N4CCN(C)CC4)CCCC3)cc(C)c2cc1OC`, the “% Inhibition” value is listed as 55% and the Z score is -8.35.
As to `COc1cc2nc(N3CCC(CN4CCN(C)CC4)CC3)cc(C)c2cc1OC`, the “% Inhibition” value is reported as -2% and the Z score stood at 0.44.
Turning to `CC(C)CCOc1ccc2[nH]c(-c3cc(N4CCC[C@@H]4CS(C)(=O)=O)ccn3)cc2c1`, the “% Inhibition” value was 97% and the Z score was -20.97.
In the case of `CCOc1cc2nccc(N3C[C@H]4CN(C)C[C@H]4C3)c2cc1OCC`, the “% Inhibition” value stood at 99% and the Z score was -21.22.
On to `O=C1c2cccc3cccc(c23)C(=O)N1CCc1nc2ccccc2s1`, for which the “% Inhibition” value is -1% and the Z score is given as 0.09.
The matching figures for `COCC(O)CN1CCC(NC2CCCNc3ccccc32)CC1` (stereo not drawn): -7% and 1.28.
For the compound `O=C(c1cc(-c2ccccc2)[nH]n1)N1CCC(c2nc3cc(C(F)(F)F)ccc3s2)CC1`, the “% Inhibition” value is recorded as 3% and the Z score is -0.4.
Turning to `O[C@@H]1CCCCC[C@H]1Nc1cccc(-n2ccnc2)n1`, the “% Inhibition” value is given as -11% and the Z score is 1.62.
Regarding `O[C@H]1CCN(Cc2ccccc2CNc2cccc(-n3ccnc3)n2)C1`, the “% Inhibition” value is 94% and the Z score is recorded as -14.28.
For the compound `CCN1CCC[C@H](Nc2cccc(-n3ccnc3)n2)C1`, the “% Inhibition” value is 46% and the Z score is listed as -6.91.
In the case of `CCn1nc(C(C)C)cc1C(=O)Nc1ccc(CC(=O)NC2CC2)cc1`, the “% Inhibition” value was determined as 3% and the Z score is recorded as -0.75.
In the case of `Cc1cc(=O)[nH]c(-n2nc(C)cc2NC(=O)[C@H](C)n2nc3c(cc2=O)CCC3)n1`, the “% Inhibition” value is listed as -7% and the Z score turned out to be 1.4.
Regarding `Cc1cc(=O)[nH]c(-n2nc(C)cc2NC(=O)C(=O)N2CCC[C@H](C)C2)n1`, the “% Inhibition” value was found to be 4% and the Z score is -0.54.
Consider `COC(=O)c1cn(CCNc2ccnc3cc(Cl)ccc23)cc2c(O)nnc1-2`, for which the “% Inhibition” value is recorded as 97% and the Z score is -19.19.
`Nc1cc(N2CCC(N3CCc4ccccc4C3)CC2)nc(N2CCOCC2)n1`: the “% Inhibition” value turned out to be 5% and the Z score is recorded as -0.91.
As to `Nc1cc(N2CCC(c3nc4cc(F)ccc4[nH]3)CC2)nc(N2CCOCC2)n1`, the “% Inhibition” value was found to be 52% and the Z score was -10.32.
In the case of `Cc1cc(NC[C@H](O)COc2ccc(F)cc2)nc2ccccc12`, the “% Inhibition” value amounted to 68% and the Z score is on record as -11.87.
The matching figures for `Cn1nnc(C(=O)N2CCCCC23CCCCCC3)n1`: 64% and -13.81.
Turning to `CCN1C[C@H](Nc2nc(C)nc3sccc23)[C@@H](OC)C1`, the “% Inhibition” value is on record as 99% and the Z score is reported as -21.25.
The like results for `CN(C)C1CCN(CCN[C@H]2CCc3ccc(F)cc32)CC1` were, in that order, 87% and -15.32.
The like results for `COc1ccc(C(O)CNC2CCc3ccc(F)cc32)cc1` (stereo not drawn) were, in that order, 0% and 0.04.
With `Cc1cnccc1NCCNc1nc(C(C)(C)C)nc2c1cnn2C`, the “% Inhibition” value was 20% and the Z score is -3.05.
`Cc1cc(=O)n(CCN2CCN(C(=O)c3ccc[nH]3)CC2)c(=O)[nH]1`: the “% Inhibition” value is on record as -9% and the Z score is 1.92.
The like results for `COc1ccc2cc(-c3cc(N)ccn3)[nH]c2c1` were, in that order, 54% and -11.7.
With `COc1ccc2c(C)cc(NCCCN3CCC[C@H](C(N)=O)C3)nc2c1`, the “% Inhibition” value stood at 57% and the Z score is recorded as -8.7.
`Cc1cc(NCCCN2CCC(C(=O)O)CC2)nc2ccccc12`: the “% Inhibition” value is on record as -15% and the Z score is 2.33.
With `NC(=O)[C@H]1CCCN(CCCNc2cc(C(F)(F)F)nc(N3CCCC3)n2)C1`, the “% Inhibition” value is listed as -5% and the Z score came to 0.88.
The like results for `c1ccc(CN2CCC(CCNC[C@@H]3CCCN4CCCC[C@H]34)CC2)cc1` were, in that order, 57% and -10.03.
For `c1ccc2c(CNCCC3CCN(c4ccncc4)CC3)csc2c1`, the “% Inhibition” value is listed as 80% and the Z score was -17.16.
The matching figures for `CN1CCN(CC[C@H]2CCCCN2Cc2cnn(-c3ccc(F)cc3)c2)CC1`: 3% and -0.51.
Turning to `CCN1CCN(c2ccccc2CNCCC2CCN(C)CC2)CC1`, the “% Inhibition” value came to 27% and the Z score was -4.06.
For `Fc1ccc(-n2cc(CNCCC3CCN(c4ccncc4)CC3)cn2)cc1`, the “% Inhibition” value was found to be 91% and the Z score is listed as -15.93.
For the compound `Fc1ccc2c(CCNCc3cnn(-c4ccccc4)c3)c[nH]c2c1`, the “% Inhibition” value is recorded as -3% and the Z score is reported as 0.71.
The matching figures for `Cc1cccc2c(-c3ccc(N4CCN(C)CC4)nn3)c[nH]c12`: -16% and 2.75.
Regarding `CNC(=O)CN1CCC(Nc2ncnc3ccc(C(C)C)cc23)CC1`, the “% Inhibition” value came out at 2% and the Z score is -0.48.
`Fc1ccccc1-c1nnc2ccc(NCc3ccccc3OC3CCCC3)nn12`: the “% Inhibition” value was -5% and the Z score was found to be 0.8.
On to `COc1ccc2[nH]cc(C3=CCN(c4ccc5nnc(-c6ccccc6F)n5n4)CC3)c2c1`, for which the “% Inhibition” value is listed as 51% and the Z score was -8.85.
The like results for `CN1CCC(N2CCC(NCc3cccc4nsnc34)CC2)CC1` were, in that order, 14% and -2.08.
`Cc1cccc([C@@H](C)CNC2CCN(CCN3CCOCC3)CC2)c1`: the “% Inhibition” value was -4% and the Z score came to 0.67.
Regarding `CCCc1cccc(CNC2CCN(C3CCN(C)CC3)CC2)c1`, the “% Inhibition” value worked out at 76% and the Z score was -16.27.
For the compound `FC(F)(F)Oc1cccc(CNC2CCN(C3CC3)CC2)c1`, the “% Inhibition” value is -13% and the Z score is recorded as 2.24.
With `C[C@@H](CNC1CCN(C2CCN(C)CC2)CC1)c1cccc(Cl)c1`, the “% Inhibition” value is 97% and the Z score is -17.23.
The matching figures for `Cn1cc(-c2cncc(C(=O)NC3CCN(c4cccc(F)c4)CC3)c2)cn1`: 50% and -10.8.
As for `O=C(c1cccc(OCCc2ccccc2)c1)N1CC2COCCC2(C(=O)O)C1` (stereo not drawn), the “% Inhibition” value is -3% and the Z score came to 0.52.
Regarding `Cc1cc(N2CC3COCCC3(C(=O)O)C2)nc2ccc(F)cc12` (stereo not drawn), the “% Inhibition” value is reported as 76% and the Z score is -13.26.
As to `Cc1sc2nc(-c3ccccn3)nc(NCCc3nccn3C)c2c1-c1ccccc1`, the “% Inhibition” value came to 71% and the Z score is -14.01.
Turning to `CCN1CCN(CC2CN(C/C=C/c3ccc(OC)cc3)CC2CO)CC1` (stereo not drawn), the “% Inhibition” value was -3% and the Z score came out at 0.7.
As for `O=C1CN(C2CCN(CC3CCCCC3)CC2)[C@]2(CCOC2)CN1Cc1ccccc1`, the “% Inhibition” value is given as -8% and the Z score is recorded as 1.39.
On to `Brc1ccc2[nH]c3c(c2c1)CCCC3NC1CCc2[nH]cnc2C1` (stereo not drawn), for which the “% Inhibition” value is on record as 98% and the Z score is listed as -19.51.
For `CN(C)C1(CNc2nc(C(F)(F)F)nc3cc(F)ccc23)CCCCCC1`, the “% Inhibition” value was determined as 61% and the Z score is given as -9.21.
In the case of `CN(C)C1(CNc2nc(C(F)(F)F)nc3cc4c(cc23)OCO4)CCCCCC1`, the “% Inhibition” value was 54% and the Z score is recorded as -8.21.
`CN(C)c1nc(N2CCC(N3CCN(CCO)CC3)CC2)ncc1F`: the “% Inhibition” value is -1% and the Z score turned out to be 0.13.
The like results for `Cc1ccccc1CN1CCC(CNc2c3c(nc4ccccc24)CCC3)CC1` were, in that order, 94% and -16.23.
The matching figures for `C[C@@H](c1cccc(-c2nccc3ncccc23)c1)N1CCCC1`: -7% and 1.08.
As to `Cc1cc(N2CCC(NCCc3cnn(-c4ccccc4)c3)CC2)nc(N)n1`, the “% Inhibition” value was -2% and the Z score is 0.43.
For the compound `Cc1cc(N2CCC(NCCCN3CCCc4ccccc43)CC2)nc(N)n1`, the “% Inhibition” value was 53% and the Z score is recorded as -8.02.
For the compound `Cc1ccc2nc(CCCNC3CCN(c4cc(C)nc(N)n4)CC3)oc2c1`, the “% Inhibition” value is reported as 40% and the Z score was -6.03.
As to `COc1ccc2[nH]c(CN3CCC[C@H](N4CCN(c5ccccc5)CC4)C3)c(C)c2c1`, the “% Inhibition” value was -4% and the Z score came out at 0.66.
Turning to `C[C@@H](c1cccc(-c2nc3cc(C#N)ccc3[nH]2)c1)N(C)C`, the “% Inhibition” value is on record as 27% and the Z score was -4.6.
In the case of `Cc1csc(=O)n1Cc1nnc(C(C)C)o1`, the “% Inhibition” value is -8% and the Z score is listed as 1.5.
Regarding `Cc1cnccc1NCCNCc1nc2ccccc2[nH]1`, the “% Inhibition” value was -2% and the Z score was determined as 0.37.
With `Cc1cnccc1NCCNCc1ccc(OC(C)C)c(Cl)c1`, the “% Inhibition” value was 79% and the Z score is -17.03.
